Our source for the composite z-score and z-score values is PubChem BioAssay.

For test [1], the system named is Wnt5a (protein binding on small-molecule microarray). As to the kind of experiment: Wnt5a binders on small-molecule microarray, primary screen, biophysical, 635/667 nm fluorescence (AID 1142).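 Also: fluorescence read at 667 nm with signal to noise per printed feature.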 As to conditions: 635 nm fluorescence, higher = more signal.
Test [2] is described as follows: cell viability in Huh7 cells, primary screen, cytotoxicity control for HCV replication inhibitor project, CellTiter-Glo luminescence, basal, 48 h (AID 1143).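 Also: Huh7 hepatoma cells carrying a hepatitis C replication reporter with no stimulus; test concentration not given here.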 Conditions: Huh7 HCV replicon, higher = more signal, called active from +8 up or from −8 down.
Test [3] is described as follows: P. aeruginosa biofilm formation inhibitors, primary screen, PAO1 strain, BacTiter-Glo luminescence, LB-PBS (AID 1144). Conditions: 12 h, higher = more signal.
Test [4] is described as follows: CREB reporter modulators without forskolin, primary screen, cell-based, PC12, CRE-LacZ reporter, unstimulated (AID 1145). As to conditions: no forskolin, luminescence, 4.5 h, higher = more signal, called active from +8 up or from −8 down.
Test [5] is described as follows: CREB reporter modulators under forskolin, primary screen, cell-based, PC12, CRE-LacZ reporter, forskolin-stimulated (AID 1146).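 Also: PC12 cells with 6xCRE LacZ reporter stimulated by forskolin 10 µM; beta-galactosidase reporter signal reflecting CREB driven transcription.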 As to conditions: luminescence, 4.5 h, higher = more signal, called active from +8 up or from −8 down.
The target in test [6] is Streptavidin (Streptomyces avidinii) (UniProt P22629). As to the kind of experiment: streptavidin binders on small-molecule microarray, primary screen, artefact control for SMM compound annotation, biophysical, 635/667 nm fluorescence (AID 1147).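 Also: signal reflects streptavidin binding to arrayed compounds as a control protein.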 Conditions: streptavidin binding, higher = more signal.
Sequence of Streptavidin (Streptomyces avidinii) (P22629 whole entry, looked up): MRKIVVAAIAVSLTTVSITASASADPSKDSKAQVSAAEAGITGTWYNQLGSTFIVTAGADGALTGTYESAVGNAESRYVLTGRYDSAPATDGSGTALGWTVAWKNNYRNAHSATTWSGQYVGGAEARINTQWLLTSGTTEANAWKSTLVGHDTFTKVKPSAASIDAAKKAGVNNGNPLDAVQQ
Test [7] can be described thus: small-molecule binders of probe aInhba, primary screen, biochemical, small-molecule microarray, 635/667 nm fluorescence (AID 1148).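 Also: score merges 667nm spot fluorescence with signal-to-noise for antibody binding to printed compounds.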 Conditions: higher = more signal.
Test [8] concerns the target Torsin-1A (Homo sapiens) (UniProt O14656). Briefly: torsin A binders from cell lysate, primary screen, small-molecule microarray, wild-type, 635/667 nm (AID 1149). Conditions: COS7 hTOR1A-WT lysate, 635 nm fluorescence, higher = more signal.
Test [9] has the same target. As to the kind of experiment: small-molecule binders of mutant TOR1A in lysate, primary screen, cell lysate, small-molecule microarray, COS7 lysate, 635/667 nm fluorescence (AID 1150).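 Also: score pools 667 nm emission and signal to noise measuring lysate protein binding.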 Conditions: COS7 hTOR1A mutant lysate, 635 nm fluorescence, higher = more signal.
Test [10] deals with Sonic hedgehog protein (Shh). Briefly: small-molecule binders of Shh protein, primary screen, biochemical, small-molecule microarray, 635/667 nm fluorescence (AID 1151).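 Also: Shh protein binding to compounds spotted on small-molecule microarray slides; score combines spot fluorescence intensity with signal-to-noise across triplicate slides.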 Conditions: small-molecule microarray binding, 635 nm fluorescence; higher = more signal.
Test [11] can be described thus: E. coli DRC41 culture turbidity changes, primary screen, E. coli filamentation inducer project, strain DRC41, OD650, 48 h (AID 1152).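 Also: E. coli MC1000 strain DRC41 lacking acrAB efflux pump and sulA.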 Conditions: E. coli DRC41 (acrAB sulA), higher = more signal, called active from +8 up or from −8 down.
Test [12] in a line: small-molecule binders of probe aLefty1, primary screen, biochemical, small-molecule microarray, 635/667 nm fluorescence (AID 1153).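 Also: score merges spot fluorescence with signal-to-noise ratio from the scanned slide images.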 Conditions: higher = more signal.
Test [13] can be described thus: PSAC antagonists in infected red cells, primary screen, cell-based, P. falciparum Indochina, OD700, 1 h (AID 1154). Conditions: P. falciparum Indochina infected RBC osmotic lysis, higher = more signal, called active from +8 up or from −8 down.
Test [14] in a line: PSAC antagonists in infected red cells, primary screen, cell-based, P. falciparum Indochina, OD700, 2 h (AID 1155).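 Also: lysis reports solute entry through the parasite surface anion channel PSAC; channel blockers reduce lysis of infected cells.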 Conditions: P. falciparum Indochina infected erythrocytes, osmotic lysis OD700; higher = more signal, called active from +8 up or from −8 down.
Test [15] can be described thus: osmotic lysis modulators in infected erythrocytes, primary screen, PSAC antagonist project, cell-based, P. falciparum Indochina, OD700, 3 h (AID 1156). As to conditions: higher = more signal, called active from +8 up or from −8 down.
Test [16] is described as follows: PSAC antagonists in infected red cells, primary screen, cell-based, P. falciparum Indochina, OD700, 18 h (AID 1157). Conditions: P. falciparum Indochina infected erythrocytes, osmotic lysis OD700, 18 h; higher = more signal, called active from +8 up or from −8 down.
A short description of test [17]: modulators of S6 phosphorylation in cells, primary screen, cell-based, A549, cytoblot, luminescence, serum-stimulated (AID 1158).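 Also: serum-stimulated A549 lung adenocarcinoma cells; signal is phosphorylated S6 detected by cytoblot immunostaining with HRP secondary.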 As to conditions: A549 phospho-S6 cytoblot, 5 h, higher = more signal.
Test [18] has as its target NADPH oxidase 2 (Homo sapiens) (UniProt P04839). Briefly: NOX2-dependent H2O2 signal modulators, primary screen, NOX inhibitor project, cell-based, HEK293-NOX2, PMA-stimulated, Amplex Red fluorescence (AID 1159). Also: test concentration not given here. As to conditions: 45 min, higher = more signal, called active from +8 up or from −8 down.
For test [19], the target named is NADPH oxidase 4 (Homo sapiens) (UniProt Q9NPH5). As to the kind of experiment: NOX4-dependent H2O2 signal modulators, primary screen, NOX inhibitor project, cell-based, HEK293-NOX4, tetracycline-induced, Amplex Red fluorescence (AID 1160). Conditions: 45 min, higher = more signal, called active from +8 up or from −8 down.
Sequence of NADPH oxidase 4 (Homo sapiens) (Q9NPH5 whole entry, looked up): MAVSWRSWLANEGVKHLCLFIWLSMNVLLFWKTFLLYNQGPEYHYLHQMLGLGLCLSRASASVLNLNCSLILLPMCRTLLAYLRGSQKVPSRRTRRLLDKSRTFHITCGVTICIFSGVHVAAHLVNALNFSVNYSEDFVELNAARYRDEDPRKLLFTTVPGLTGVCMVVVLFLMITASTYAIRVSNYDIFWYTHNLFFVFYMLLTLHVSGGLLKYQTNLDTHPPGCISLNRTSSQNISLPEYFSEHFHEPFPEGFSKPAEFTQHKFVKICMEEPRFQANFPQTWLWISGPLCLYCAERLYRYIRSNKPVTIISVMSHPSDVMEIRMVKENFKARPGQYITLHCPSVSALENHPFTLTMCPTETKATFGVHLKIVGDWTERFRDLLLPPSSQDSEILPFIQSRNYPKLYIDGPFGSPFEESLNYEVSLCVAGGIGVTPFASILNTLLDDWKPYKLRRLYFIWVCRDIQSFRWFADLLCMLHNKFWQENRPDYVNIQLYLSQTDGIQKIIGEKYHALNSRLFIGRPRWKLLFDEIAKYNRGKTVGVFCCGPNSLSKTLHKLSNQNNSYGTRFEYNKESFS
Test [20] deals with NADPH oxidase 5 (Homo sapiens) (UniProt Q96PH1). As to the kind of experiment: NOX5-dependent H2O2 signal modulators, primary screen, NOX inhibitor project, cell-based, HEK293-NOX5, Amplex Red fluorescence (AID 1161). As to conditions: HEK293-NOX5, ionomycin, 45 min, higher = more signal.
Sequence of NADPH oxidase 5 (Homo sapiens) (Q96PH1 whole entry, looked up): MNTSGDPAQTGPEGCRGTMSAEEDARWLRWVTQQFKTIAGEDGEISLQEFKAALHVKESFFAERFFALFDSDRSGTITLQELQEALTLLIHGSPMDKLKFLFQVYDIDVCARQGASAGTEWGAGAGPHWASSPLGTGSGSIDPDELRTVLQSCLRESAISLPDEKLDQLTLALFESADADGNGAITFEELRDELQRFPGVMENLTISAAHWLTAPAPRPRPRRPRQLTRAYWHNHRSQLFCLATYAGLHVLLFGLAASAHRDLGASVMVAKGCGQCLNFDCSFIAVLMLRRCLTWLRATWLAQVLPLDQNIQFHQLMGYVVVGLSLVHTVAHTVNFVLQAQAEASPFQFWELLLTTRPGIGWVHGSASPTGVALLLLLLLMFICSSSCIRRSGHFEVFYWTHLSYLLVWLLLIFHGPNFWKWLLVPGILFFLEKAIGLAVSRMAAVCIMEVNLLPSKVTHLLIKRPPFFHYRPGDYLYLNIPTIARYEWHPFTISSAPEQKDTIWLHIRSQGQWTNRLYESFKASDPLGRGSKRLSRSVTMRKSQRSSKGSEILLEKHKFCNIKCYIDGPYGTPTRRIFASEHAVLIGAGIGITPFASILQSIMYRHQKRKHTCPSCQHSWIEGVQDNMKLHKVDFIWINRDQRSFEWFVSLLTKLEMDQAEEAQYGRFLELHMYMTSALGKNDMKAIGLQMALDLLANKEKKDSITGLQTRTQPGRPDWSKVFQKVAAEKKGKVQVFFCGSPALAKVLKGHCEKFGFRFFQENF

The structures appear in SMILES notation. Activity calls are given as the source filed them. Unless noted, no rule for the calls is given here.

Sequence of Torsin-1A (Homo sapiens) (O14656 whole entry, looked up): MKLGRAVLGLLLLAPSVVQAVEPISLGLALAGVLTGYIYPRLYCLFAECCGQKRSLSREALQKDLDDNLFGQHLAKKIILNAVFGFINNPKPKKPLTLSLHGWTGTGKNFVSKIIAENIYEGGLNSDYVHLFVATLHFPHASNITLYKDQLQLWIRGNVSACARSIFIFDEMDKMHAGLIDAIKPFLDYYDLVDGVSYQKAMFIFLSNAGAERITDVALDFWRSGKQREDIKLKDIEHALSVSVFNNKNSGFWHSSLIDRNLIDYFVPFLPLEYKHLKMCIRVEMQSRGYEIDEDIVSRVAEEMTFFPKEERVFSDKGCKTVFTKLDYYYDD
Sequence of NADPH oxidase 2 (Homo sapiens) (P04839 whole entry, looked up): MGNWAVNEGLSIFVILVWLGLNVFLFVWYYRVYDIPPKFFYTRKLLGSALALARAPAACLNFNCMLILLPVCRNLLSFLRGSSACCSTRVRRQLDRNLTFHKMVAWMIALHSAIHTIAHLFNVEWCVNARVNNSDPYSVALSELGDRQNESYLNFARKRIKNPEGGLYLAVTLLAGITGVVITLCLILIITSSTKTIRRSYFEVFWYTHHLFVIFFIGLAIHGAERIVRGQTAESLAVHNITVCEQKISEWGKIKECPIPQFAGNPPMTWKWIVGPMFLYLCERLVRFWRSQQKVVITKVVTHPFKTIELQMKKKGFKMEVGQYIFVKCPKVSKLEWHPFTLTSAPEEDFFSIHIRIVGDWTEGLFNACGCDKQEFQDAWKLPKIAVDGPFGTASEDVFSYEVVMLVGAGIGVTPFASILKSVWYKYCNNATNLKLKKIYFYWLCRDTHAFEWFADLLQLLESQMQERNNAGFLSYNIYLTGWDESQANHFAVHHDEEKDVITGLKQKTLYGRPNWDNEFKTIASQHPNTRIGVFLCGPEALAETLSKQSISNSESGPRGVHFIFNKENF

Turning to `C=CC[C@]1(C(=O)NCc2ccccc2)N=C(c2ccc(OCCCO)cc2)O[C@H]1c1ccccc1CN=[N+]=[N-]`, the composite z-score in test [1] is 0.625; in test [6], 0.866; in test [7] it was 0.682; with Torsin-1A (Homo sapiens) [8] it was -0.221; in the test with Torsin-1A (Homo sapiens) [9], 0.631; in test [10] it was -0.251. Also, the composite z-score in test [12] is 0.0556. Besides, the z-score is -3.52 (inactive) in test [2]; -0.728 (inactive) in test [3]; 0.857 (inactive) in [4]; -0.116 (inactive) in test [5]; -1.21 (inactive) in [11]; 19.7 (active) in test [13]. For the same compound, the z-score in [14] is 2.93 (inactive); in [15] it was 3.16 (inactive); in [16], 0.986 (inactive); in test [17], -0.387; in [18] it was -0.302 (inactive); in test [19], 0.617 (inactive). Further, the z-score in test [20] is -0.656.

Turning to `O=C(O)[C@@]1(CCS(=O)(=O)c2ccccc2)N=C(c2ccc(OCCCO)cc2)O[C@H]1c1ccccc1`, the composite z-score in [1] was -0.111; in test [6] it was 1.34; in [7] it was 0.102; in the test with Torsin-1A (Homo sapiens) [8], 1.43; with Torsin-1A (Homo sapiens) [9], 1.79; in test [10], -0.338. This compound also came in with a composite z-score in test [12] of 0.0458. Further, the z-score in test [2] is -0.798 (inactive); in [3], 0.0288 (inactive); in [4], -0.23 (inactive); in test [5], -0.324 (inactive); in test [11], 0.183 (inactive); in test [13] it was 22.6 (active). For the same compound, the z-score in [14] is 4.96 (inactive); in test [15], 0.178 (inactive); in test [16], 0.789 (inactive); in test [17], -0.238; in [18] it was -0.333 (inactive); in test [19] it was 1.66 (inactive). In addition, in [20], the z-score worked out at 1.26.

Regarding `COCC(=C=CC[C@@H](O)c1ccc(OCCO)cc1)C[C@@H](O)c1ccccn1`, the composite z-score in test [1] was 0.117; in test [6] it was 0.556; in test [7], 0.0001; with Torsin-1A (Homo sapiens) [8] it was 0.0308; with Torsin-1A (Homo sapiens) [9], -0.467; in test [10], 1.04. The compound further had a composite z-score in test [12] of -0.0061. For the same compound, the z-score in test [2] is 0.0073 (inactive); in [3], 0.0661 (inactive); in test [4], -0.0602 (inactive); in [5], 2.62 (inactive); in [11], -0.125 (inactive); in [13] it was 6.36 (inactive). Moreover, the z-score in [14] is 0.848 (inactive); in test [15], -0.315 (inactive); in [16], 0.429 (inactive); in test [17], -0.577; in test [18], -0.0904 (inactive); in test [19], 0.654 (inactive). The compound also gave a z-score in test [20] of 0.177.

Consider `CCOc1ccc(N2C(=O)CSC2c2cccc([N+](=O)[O-])c2)cc1` (stereo not given), for which the composite z-score was 0.124 in test [1]; 0.804 in test [6]; -0.0448 in test [7]; 0.331 with Torsin-1A (Homo sapiens) [8]; 0.731 with Torsin-1A (Homo sapiens) [9]; 0.0304 in test [10]. The same compound displayed a composite z-score in test [12] of 0.166. In addition, the z-score in test [2] is -0.689 (inactive); in test [3], -0.245 (inactive); in [4], -0.0243 (inactive); in [5], -1.34 (inactive); in [11], 0.379 (inactive); in test [13] it was 0.289 (inactive). Besides, the z-score in [14] was 0.285 (inactive); in test [15], 0.85 (inactive); in test [16], 0.0093 (inactive); in [17], -0.287; in test [18], -0.957 (inactive); in [19], -0.214 (inactive). The compound further displayed a z-score in test [20] of 0.887.

For the compound `COCCOC(=O)N1C(=O)[C@@]2(c3cc(C#CC4(O)CCCCCC4)ccc31)[C@H](C(=O)Nc1nc3ccccc3s1)[C@H]1C(=O)O[C@H](c3ccccc3)[C@H](c3ccccc3)N1[C@@H]2c1ccccc1OCCO`, the composite z-score in test [1] is 0.82; in test [6], 0.845; in test [7], -0.0762; with Torsin-1A (Homo sapiens) [8], 0.61; with Torsin-1A (Homo sapiens) [9] it was 0.144; in test [10], 0.976. The composite z-score in [12] was determined as 0.282. In addition, the z-score is -2.5 (inactive) in test [2]; 0.451 (inactive) in test [3]; 0.212 (inactive) in test [4]; -0.192 (inactive) in [5]; 0.736 (inactive) in test [11]; 2.48 (inactive) in test [13]. Moreover, the z-score in test [14] is 1.81 (inactive); in [15], 0.895 (inactive); in [16] it was 0.948 (inactive); in [17] it was 0.476; in test [18], 1.85 (inactive); in test [19], 0.572 (inactive). The compound further displayed a z-score in test [20] of 0.908.
